Experimental data as given in publication PMC13494018.

The binders below were run against CD276, Q5ZPR3.
Sequence of CD276, Q5ZPR3 (Q5ZPR3 whole entry): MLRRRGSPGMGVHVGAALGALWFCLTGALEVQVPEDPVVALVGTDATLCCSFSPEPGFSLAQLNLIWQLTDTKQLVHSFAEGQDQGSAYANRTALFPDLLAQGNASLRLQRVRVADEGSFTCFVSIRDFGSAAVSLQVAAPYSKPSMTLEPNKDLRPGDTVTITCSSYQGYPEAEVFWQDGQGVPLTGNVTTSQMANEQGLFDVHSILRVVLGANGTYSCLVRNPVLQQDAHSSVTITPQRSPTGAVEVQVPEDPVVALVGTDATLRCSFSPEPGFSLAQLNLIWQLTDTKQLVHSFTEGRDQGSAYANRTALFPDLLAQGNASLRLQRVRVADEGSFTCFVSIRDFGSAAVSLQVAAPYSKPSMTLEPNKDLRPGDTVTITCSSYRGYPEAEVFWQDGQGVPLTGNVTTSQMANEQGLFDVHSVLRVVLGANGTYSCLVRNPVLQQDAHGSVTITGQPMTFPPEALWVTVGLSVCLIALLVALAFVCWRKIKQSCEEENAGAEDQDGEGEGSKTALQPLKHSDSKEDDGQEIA

Binder	binding in a display sort
d1r8_design_ppi_128_dldesign_0_cycle0_af2pred (protein) EEEVKKAKEEAEKAIEEARETERRYFAEAGRNPANALAYLQAGLEELEKIAKELERKGEEEGGEAGKVYKEAAREIKERRERIAAALS	not found (inactive)
d1r8_design_ppi_393_dldesign_0_cycle1_af2pred (protein) EREELAERLEKAARLLEEGAASDSPGLLAARAWAAANVAPPEWAARLREVSRAALANVEEGRKLAKELAEELRKEAERLRKEL	not found (inactive)
d1r8_design_ppi_321_dldesign_0_cycle0_af2pred (protein) SAEENKKRLIAAAEAAFKNFSAEAERLEAEGKKEEAAKVYEQLAELLEQMRESAKATAGEEGAKEIEKLLEEAKKKLEEVK	not found (inactive)
d1r8_design_ppi_364_dldesign_0_cycle1_af2pred (protein) ALEEAAREARELADETLAAAKAGTINLEELAARFNEAGRLIREVEALGELAEEVGRYVSRKFNEALTALL	not found (inactive)
d1r8_design_ppi_185_dldesign_0_cycle1_af2pred (protein) AAQAKALAAEADKLTEKARKLAKEGGDKEEVSKLLAEAAEKYAAAAEADPSTAFEYNARANLARFASQQNLEQAAKVAEAI	not found (inactive)
d1r8_design_ppi_443_dldesign_0_cycle0_af2pred (protein) SAAAALLARTAAAIVAQTRALVGDAKAAEAQALADAAVAAAKAGDYAKAGALLTELLKLAAEARREKAAAEAAAAA	not found (inactive)
d1r8_design_ppi_373_dldesign_0_cycle1_af2pred (protein) SEELIKNLLLAASKALAGVESAPEAIKAAEEAAKDPRLKEDAEKAKKLIKAAIKATPEEAAKLLKKAAKLLNDALRKYTS	not found (inactive)
d1r7_design_ppi_869_dldesign_0_cycle0_af2pred (protein) GIGDELAKGEEYYRKSIELAKEGNKEEAKKYLEEAEAHYAAAAAAAEAQGNTALAAALRARAKARKEEAEKLIK	not found (inactive)
d1r8_design_ppi_373_dldesign_0_cycle0_af2pred (protein) DQETTGNLVLAAAKANAGVEEADKAIEAAEKAAKDPKLKEKAEEAKKLIEEAKKATPEEAKKLLKEAAKLVNEALRAYSA	not found (inactive)
d1r8_design_ppi_543_dldesign_0_cycle0_af2pred (protein) AAAQTAHAQAVLDTLIALALRKAAEDPAAARAALESAKLVAEGVKATGDAATGAAAQAKVDAAGAEVAAAAA	not found (inactive)
d1r8_design_ppi_467_dldesign_0_cycle1_af2pred (protein) AEAEAAVASLVEFVKAILDAAATQDPRLAPAAEEALALMEAGDFDEAARLFLAAGAAAGPAAAALARAAANAMRLAAEAAAAI	not found (inactive)
d1r8_design_ppi_587_dldesign_0_cycle0_af2pred (protein) SEYRREAEELRERVERIEKRMREAKTAEEAREVLREAQRVAAEAARLAVQAAADGADQEVLDEINEVLSRALEVAREASRKARELE	not found (inactive)
d1r8_design_ppi_566_dldesign_0_cycle1_af2pred (protein) MTPEEAREMGERIREAAKRSVEEAVKAIEEAKEKLSPELKPLADRAIELAKRSPEAGANLATTALHIEALS	not found (inactive)
d1r8_design_ppi_233_dldesign_0_cycle1_af2pred (protein) GALEEAKEKKKEAEEIGKQALALAAQNPASRAQAGALQVELLKLSAEARRKAEEYKADPETREAAKAYEEAAKLASQKIVEVSQALV	not found (inactive)
d1r8_design_ppi_401_dldesign_0_cycle1_af2pred (protein) MEKVEKAKKGLEQATELAKAMVPEKAEEFEKIRKEGVEEAKKAAGDPEKAAEILAKARNEILRNGIKAAMAAAKAAA	binds (active)
d1r7_design_ppi_937_dldesign_0_cycle1_af2pred (protein) GAAAEAAEREAKAALLKEVGAAAARMAPENPRLAAAGALGAARGLAALGYAEEGKAVLEETAAALPDPEEAARLRAAAAAL	binds (active)
d1r8_design_ppi_23_dldesign_0_cycle0_af2pred (protein) MEELAEEYIEEARRYAEEAERLAEQAGEAARPLARAARRALELAEENREDLELVKGQAEAARVFLEAARSRLEQLA	not found (inactive)
d1r7_design_ppi_871_dldesign_0_cycle1_af2pred (protein) AAAAQTALRTAAAMYRSAAEMFEAGKTEDGLAAAKVAADVAANVPANKEFAAKTLKEITEAAKKDPAEAAKIAREAADYLDAQAAA	not found (inactive)
d1r8_design_ppi_454_dldesign_0_cycle1_af2pred (protein) AAEAQARAEKAEKLMREAVELVKADPTPEAVKEAEKLIAEAAKLATGSAEKHAAANAARALRTRGPEAAEVQAKLFVEMIKT	not found (inactive)

Binder	binding in a display sort
d1r8_design_ppi_534_dldesign_0_cycle1_af2pred (protein) AAALAAEAAALAQEALANIAEADALAKKADPEIGKIYEEAARHFMRGVSLAQRGDLERAKKEIEEGKKLFEKAKELEKKKKEKE	not found (inactive)
d1r8_design_ppi_218_dldesign_0_cycle1_af2pred (protein) PTPEELAAAYREVRELAERAVAGTPEEAKRYAERIAELVARAEERFGPGAGVLLRNVALAVARANPVAYEYVRAAL	not found (inactive)
d1r7_design_ppi_889_dldesign_0_cycle1_af2pred (protein) SEELDRAGAQTLAEIVGKQAKKVAKAAKELSKEKGGELTPLAEKAEEAAKKAIKLAEEGASAEEIYKAAQEAQDLRLKAKAALKAAKA	not found (inactive)
d1r8_design_ppi_364_dldesign_0_cycle0_af2pred (protein) DLERAAEEAERLAEETLARAAAGEITLEELAEAHRRIGELIERVAASGELAERVARRASRLMNQALTALA	not found (inactive)
d1r8_design_ppi_588_dldesign_0_cycle1_af2pred (protein) AAEDKALAAAMAAEAEKVIAEAAKQTPAEANKLAATFAEKAFALAKEHPGAAAALNAAAFKVLTGAMKAIQAQSA	not found (inactive)
d1r7_design_ppi_873_dldesign_0_cycle1_af2pred (protein) SESIENQKKASEAMSEAIEAMAKAGFPISERNEVGKLGIEAMRLFQKSPEDPAALEEGKKKLAEVEKRLKEAKAA	not found (inactive)
d1r8_design_ppi_296_dldesign_0_cycle1_af2pred (protein) SAAAKAAAEAAKQRVDGLAQMAIASPALLPHMEAMAKRAAAAVAALDPALGAEVEKYAKEQMAKAKAAVAAAAAAA	not found (inactive)
d1r7_design_ppi_941_dldesign_0_cycle1_af2pred (protein) AADRAAAAAALGAAVEAYSELVKLAKEAIEKHGPKVAPEMEKLIAEAQKALAAAAKAAIAGDAKAAKAAAEKIKKLKEEAKKLLEE	not found (inactive)
d1r7_design_ppi_941_dldesign_0_cycle0_af2pred (protein) AAAAAEAAEYLGKAVEYHKELEEAARRAIEKFGPEVEEEMEELLREAREALAKASQAAIAGDAEKTKEEMEKIKKIRERAKELLEK	not found (inactive)
d1r8_design_ppi_314_dldesign_0_cycle1_af2pred (protein) ALEEAKKAAEEAKAAAAEARAYFDAAGLTGAGNGFYNNTKKRAEELLKEAEEGSEEEAKKARKELERLKETAEKMLEVAKGVYAAAQA	not found (inactive)
d1r8_design_ppi_87_dldesign_0_cycle1_af2pred (protein) NPLLEEARRAIEEAAKLVKTGTPEEAREALKRAAHELLRLAARSTDQAVAQKLITAAELVAKAAELVLTNPEEALKLVEEAL	not found (inactive)
d1r8_design_ppi_140_dldesign_0_cycle0_af2pred (protein) DVAAMKKEVEELKKKVEEVAKKAAESPEAQPYVNQAKGNAKSAELAAEGGDVALAKRFLKLAEEAMKKAEALI	not found (inactive)
d1r8_design_ppi_139_dldesign_0_cycle1_af2pred (protein) AMSVGELMEVAKAEGAAVNAAAAALAAKDPAKAAALLDAYRAKVNAIIAEMSRTAIASGDFEAAAAAAAAKIKAAAKETLAALKAIA	not found (inactive)
d1r8_design_ppi_80_dldesign_0_cycle0_af2pred (protein) AAAEAAAALAAARAALAAVRETLARAERGEATREEAGAAINAGMRTIAALNAVAARIPAAKAEFDALAGEILDAIRALAAAVR	not found (inactive)
d1r8_design_ppi_356_dldesign_0_cycle1_af2pred (protein) VLEAVSAALSLAEEAAELDPRAGHALLTYANAVWNPATLEKGRKTAREKAKEFKKRAEEEDGERARKAAELLEKAIEEAEKLLKEA	not found (inactive)
d1r8_design_ppi_233_dldesign_0_cycle0_af2pred (protein) DDLEEARELLEEARRLGEQALALVAQNPAARAEGGALMLELLKLQAEARRRAAEYEADPEKAEAAEAYREAAELASQLVRQISQAAV	not found (inactive)
d1r8_design_ppi_443_dldesign_0_cycle1_af2pred (protein) SPAAALLARTAAAIAAQTVREVGPARAAELQALADAATAAAEAGDFTTAGELLEELLRLAAEARAEKAAAERAAAA	not found (inactive)
d1r8_design_ppi_150_dldesign_0_cycle1_af2pred (protein) SQAALVAAKGALALAKGIKAHVESNPNLPLEELEKLKEQLKTAEEMAKAAEKEAKKAGDKEVLEAAKKALEAIKEAKKALEEAIKKAK	not found (inactive)
d1r8_design_ppi_82_dldesign_0_cycle1_af2pred (protein) AAAAAKTAAKNVLKAVENFSKNAAAAGKASTPEEAARKLAEIEKFGEAGIAVAAADPEIAKKVKEVVDKAIAELKKAAA	not found (inactive)
